Reference: PubChem BioAssay (EPA / NIEHS)
Results filed as inconclusive are left out. Activity calls are given as the source filed them. The calls were made as follows, unless noted: active = hit-call score of the fitted dose curve at least 0.9, where 1 is the maximum; inconclusive = response in the unintended direction; inactive = score below 0.9.

What was measured:
[1] = TOX21_p53_BLA_p2_viability: Viability Assessment in the Tox21 HCT-116 p53 Agonism Beta-lactamase Assay, Phase 2 (AID 2283591);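 also: compound exposure lasted 16 h at 37 °C; actives lower the ATP signal meaning cytotoxicity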
Procedure, shortened: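 HCT116 p53-bla cells, 4000/well, dosed after 5 h plating (217-fold dilution of DMSO stocks) and incubated 16 h at 37C. Viability taken as cellular ATP by CellTiter-Glo luminescence after 30 min RT; signal loss marks cytotoxicity.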

[2] = target: Cellular tumor antigen p53 (Homo sapiens) (UniProt P04637); assay: TOX21_p53_BLA_p2_ratio: Tox21 HCT-116 p53 Agonism Beta-lactamase Assay, Ratio, Phase 2 (AID 2283592)
Chain of Cellular tumor antigen p53 (Homo sapiens) (P04637 whole entry, looked up): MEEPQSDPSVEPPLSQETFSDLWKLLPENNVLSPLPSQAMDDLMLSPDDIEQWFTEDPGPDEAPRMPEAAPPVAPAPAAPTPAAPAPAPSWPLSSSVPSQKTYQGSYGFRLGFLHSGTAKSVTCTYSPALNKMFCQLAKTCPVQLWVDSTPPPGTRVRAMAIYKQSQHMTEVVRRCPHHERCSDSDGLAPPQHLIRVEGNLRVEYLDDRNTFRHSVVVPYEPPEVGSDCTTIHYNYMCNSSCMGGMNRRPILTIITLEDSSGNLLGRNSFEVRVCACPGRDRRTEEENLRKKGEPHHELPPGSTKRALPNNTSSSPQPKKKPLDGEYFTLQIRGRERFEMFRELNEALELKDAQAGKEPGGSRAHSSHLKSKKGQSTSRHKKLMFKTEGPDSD
Procedure, shortened: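 Ratio endpoint: beta-lactamase cleavage of CCF4-AM, blue (460 nm) over green (530 nm). HCT116 reporter line; 16 h treatment, 37C; substrate 2 h RT.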

[3] = TOX21_p53_BLA_p4_viability: Viability Assessment in the Tox21 HCT-116 p53 Agonism Beta-lactamase Assay, Phase 4 (AID 2283597);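 also: hits lower the luminescence signal meaning cytotoxicity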
Procedure, shortened: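 Cytotoxicity was inferred from loss of CellTiter-Glo luminescence. HCT116 cells had been dosed with compounds after 5 h plating, incubated 16 h at 37C and 5% CO2, and exposed to the CCF4-AM substrate for 2 h.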

[4] = target: Cellular tumor antigen p53 (Homo sapiens) (UniProt P04637); assay: TOX21_p53_BLA_p5_ratio: Tox21 HCT-116 p53 Agonism Beta-lactamase Assay, Ratio, Phase 5 (AID 2283599)
Procedure, shortened: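 HCT-116 p53-bla cells (4000/well) plated 5 h, dosed with compound (217-fold DMSO dilution) for 16 h at 37 C; CCF4-AM substrate 2 h at room temperature. Activity is the 460/530 nm emission ratio (405 nm excitation), fitted in gain-of-signal direction versus DMSO.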

[5] = TOX21_p53_BLA_p5_viability: Viability Assessment in the Tox21 HCT-116 p53 Agonism Beta-lactamase Assay, Phase 5 (AID 2283600)
Procedure, shortened: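 Luciferase-coupled ATP quantitation of cells treated for 16 h (37C, 5% CO2) with test chemicals delivered in DMSO via a 217-fold dilution; 4000 cells/well; reagent incubated 30 min at room temperature before luminescence reading.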

[6] = target: Cellular tumor antigen p53 (Homo sapiens) (UniProt P04637); assay: TOX21_p53_BLA_p4_ratio: Tox21 HCT-116 p53 Agonism Beta-lactamase Assay, Ratio, Phase 4 (AID 2283601)
Procedure, shortened: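 HCT-116 p53 beta-lactamase reporter cells (4000/well) preincubated 5 h, then compound (217-fold dilution of DMSO stock) for 16 h at 37C. CCF4-AM substrate added 2 h at room temperature; 460/530 nm emission ratio fitted upward versus DMSO.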

[7] = target: Cellular tumor antigen p53 (Homo sapiens) (UniProt P04637); assay: TOX21_p53_BLA_p3_ratio: Tox21 HCT-116 p53 Agonism Beta-lactamase Assay, Ratio, Phase 3 (AID 2283596)
Procedure, shortened: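 Cells were seeded at 4000/well, rested 5 h at 37C, then dosed with DMSO compound solutions (217-fold dilution) for 16 h. CCF4-AM substrate was loaded for 2 h at room temperature, and the 460/530 nm emission ratio was fitted for gain of signal versus DMSO.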

THRA (gene 7067) = THRA (gene 7067) (UniProt P10827); assay: TOX21_TRA_COA_Antagonist_Followup_ratio: Tox21 Thyroid Hormone Receptor alpha Antagonism through Coactivator Recruitment Follow-Up Assay, Ratio (AID 2283953)
Chain of THRA (gene 7067) (P10827 whole entry, looked up, the tested form may be a part): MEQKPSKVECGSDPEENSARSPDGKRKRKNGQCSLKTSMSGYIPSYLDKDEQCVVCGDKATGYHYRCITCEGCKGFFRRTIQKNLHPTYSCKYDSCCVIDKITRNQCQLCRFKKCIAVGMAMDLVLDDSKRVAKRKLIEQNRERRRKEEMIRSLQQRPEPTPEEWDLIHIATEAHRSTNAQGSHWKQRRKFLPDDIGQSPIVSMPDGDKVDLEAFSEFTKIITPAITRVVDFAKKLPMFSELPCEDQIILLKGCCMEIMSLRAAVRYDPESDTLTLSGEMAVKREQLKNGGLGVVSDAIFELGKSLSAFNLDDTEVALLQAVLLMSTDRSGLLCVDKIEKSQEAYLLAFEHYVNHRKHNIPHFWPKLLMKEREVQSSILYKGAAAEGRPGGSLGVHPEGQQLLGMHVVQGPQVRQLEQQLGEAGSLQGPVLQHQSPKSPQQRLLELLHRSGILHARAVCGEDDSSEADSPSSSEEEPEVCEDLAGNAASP
Procedure, shortened: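 We measured antagonism of T3-type coactivator recruitment using a TR-FRET ratio (emission 520 and 495 nm) between a Tb-labelled anti-GST antibody on TRα LBD (2.5 nM) and SRC-2 peptide (200 nM). Activity was scaled between DMSO and T3 wells.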

THRB (gene 7068) [8] = target: THRB (gene 7068) (UniProt P10828); assay: TOX21_TRB_BLA_Antagonist_Followup_ratio: Tox21 Thyroid Hormone Receptor beta Antagonism Beta-lactamase (BLA) Follow-Up Assay, Ratio (AID 2283958)
Chain of THRB (gene 7068) (P10828 whole entry, looked up, the tested form may be a part): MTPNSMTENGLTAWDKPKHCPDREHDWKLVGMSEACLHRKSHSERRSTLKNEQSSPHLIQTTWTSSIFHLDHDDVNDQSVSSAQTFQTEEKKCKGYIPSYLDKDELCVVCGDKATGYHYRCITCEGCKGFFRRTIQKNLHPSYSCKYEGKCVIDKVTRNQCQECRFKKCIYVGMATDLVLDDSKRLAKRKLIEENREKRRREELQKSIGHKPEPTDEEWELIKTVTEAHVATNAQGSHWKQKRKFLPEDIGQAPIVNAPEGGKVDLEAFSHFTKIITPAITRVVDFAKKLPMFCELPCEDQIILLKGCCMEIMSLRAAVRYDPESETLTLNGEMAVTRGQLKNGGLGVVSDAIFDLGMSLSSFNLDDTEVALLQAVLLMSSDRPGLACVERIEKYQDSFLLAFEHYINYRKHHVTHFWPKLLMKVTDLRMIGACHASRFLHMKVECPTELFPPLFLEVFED
Procedure, shortened: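 Read-out: blue/green (460:530 nm) ratio of cleaved to uncleaved CCF4-AM after 2 h at room temperature, fitted against DMSO baseline. HEK293T UAS-bla cells carrying GAL4-human TRβ LBD were exposed 18 h, 37C/5% CO2.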

[9] = TOX21_TRB_BLA_Antagonist_Followup_viability: Viability Assessment in the Tox21 Thyroid Hormone Receptor beta Antagonism Beta-lactamase (BLA) Follow-Up Assay (AID 2283961)
Procedure, shortened: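 HEK293T cells stably expressing GAL4-DBD/human TRβ-LBD with UAS-bla reporter, 3,000 cells/well in phenol red-free DMEM, 2% charcoal-stripped FBS. Compounds at 11 concentrations in triplicate, 18 h at 37C/5% CO2; viability by CellTiter-Glo luminescence after 30 min at room temperature.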

THRB (gene 7068) [10] = target: THRB (gene 7068) (UniProt P10828); assay: TOX21_TRB_COA_Antagonist_Followup_ratio: Tox21 Thyroid Hormone Receptor beta Antagonism through Coactivator Recruitment Follow-Up Assay, Ratio (AID 2283967)
Procedure, shortened: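 GST-TRb LBD 5.0 nM + 0.10% BSA, compound added; fluorescein-SRC-2 peptide 200 nM, Tb-anti-GST Ab 2 nM. TR-FRET, ex 340 / em 520:495 ratio. Norm: DMSO 0%, T3 100%.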

[11] = CCTE_Harrill_HTTr_Viability_MCF7: CCTE's 6-hour Cell Viability Assessment for the High-Throughput Transcriptomics (HTTr) Platform, in MCF-7 cells cultured in DMEM + 10% fetal bovine serum, Harrill Lab (AID 2284010; active = hit-call score of the fitted dose curve at least 0.9, where 1 is the maximum; inactive = score below 0.9)
Procedure, shortened: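 PI exclusion, high-content imaging; 8-pt dilution series, 6 h exposure; bidirectional fit vs DMSO (neg. ctrl/baseline); gain of signal = loss of membrane integrity.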

[12] = CCTE_Harrill_HTTr_Apoptosis_MCF7: CCTE's 6-hour Apoptosis Assessment for the High-Throughput Transcriptomics (HTTr) Platform, in MCF-7 cells cultured in DMEM + 10% fetal bovine serum, Harrill Lab (AID 2284011; active = hit-call score of the fitted dose curve at least 0.9, where 1 is the maximum; inactive = score below 0.9)
Procedure, shortened: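 MCF-7 cells in DMEM + 10% fetal bovine serum were exposed to chemicals for 6 hours over an eight-point dilution series. Caspase-3/7 activation was imaged by high content imaging with CellEvent Caspase 3/7 Green; bidirectional fitting used DMSO as baseline.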

[13] = CCTE_Harrill_HTTr_CellCount_MCF7: CCTE's Cell Proliferation Assessment for the High-Throughput Transcriptomics (HTTr) Platform, Harrill Lab (AID 2284012);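 also: count of Hoechst-stained nuclei per well by high-content imaging in MCF-7 cells; cells exposed to compound for six hours; intended direction is loss of nuclei count meaning fewer cells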
Procedure, shortened: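 Readout: Hoechst nuclear count by high-content imaging. MCF-7, 8-point dilution series, 6 h exposure. Bidirectional fit vs DMSO baseline.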

Measured: outcome

O=C(CCCN1CCN2CCCC2C1)c1ccc(F)cc1 (stereo unspecified)
inactive: [1] | [2] | [3]

CC(COc1ccc(C(C)(C)C)cc1)OS(=O)OCCCl (stereo unspecified)
inactive: [1] | [2] | [3] | [4] | [5] | [6]

CCCCOC(=O)c1ccccc1C(=O)OCC(CC)CCCC (stereo unspecified)
inactive: [1] | [2] | [3]

CC(O)CN(C)C (stereo unspecified)
inactive: [1] | [2] | [3] | [4] | [6]

Cc1ccc(N=Nc2c(O)c(C(=O)O)cc3ccccc23)c(S(=O)(=O)O)c1
inactive: [1] | [2] | [3] | [4] | [6]

CCc1cn([C@H]2C[C@H](O)[C@@H](CO)O2)c(=O)[nH]c1=O
inactive: [1] | [2] | [3] | [4] | [5] | [6]

Nc1ncnc(Nc2ccc(Cl)cc2)n1
inactive: [1] | [2] | [3] | [4] | [5] | [6]

Cc1nc(-c2ccc(OCC(C)C)c(C#N)c2)sc1C(=O)O
inactive: [1] | [2] | [7] | THRA (gene 7067) | THRB (gene 7068) [8] | [9] | THRB (gene 7068) [10] | [11] | [12] | [13]

CC(=O)c1cc(C)oc1C
inactive: [1] | [2] | [3] | [4] | [5] | [6]

Cc1cc(C)c(NC(=O)C[C@H](CC(=O)O)c2cccc3ccccc23)c(C(=O)N2CCC3(CCCC3)CC2)c1
inactive: [1] | [2] | [7] | [6]

CC1CCc2c(N3CCC(O)CC3)c(F)cc3c(=O)c(C(=O)O)cn1c23 (stereo unspecified)
inactive: [1] | [2] | [7] | [6]

CCN1CCC[C@H]1CNC(=O)c1c(O)c(Cl)cc(Cl)c1OC
inactive: [1] | [2] | [3] | [4] | [5]

CCOC(=O)Cc1cccc(-c2cc(CCCCCCc3ccc(O[C@H]4O[C@H](COC(C)=O)[C@@H](OC(C)=O)[C@H](OC(C)=O)[C@@H]4OC(C)=O)c(-c4cccc(CC(=O)OCC)c4)c3)ccc2O[C@H]2O[C@H](COC(C)=O)[C@@H](OC(C)=O)[C@H](OC(C)=O)[C@@H]2OC(C)=O)c1
inactive: [1] | [2] | [7] | [6]

O=C=Nc1ccc(Cl)c(Cl)c1
inactive: [1] | [2] | [3] | [4] | [5] | [6]

O=C1N(c2ccccc2)c2ccccc2C1(Cc1ccncc1)Cc1ccncc1
inactive: [1] | [2] | [3] | [4] | [6]

CC(C)NC[C@@H](O)COc1ccc(CC(N)=O)cc1
inactive: [1] | [2] | [7] | [6]

Cc1cc(C)cc(OCC2CNC(=O)O2)c1 (stereo unspecified)
inactive: [1] | [2] | [7] | [6]

O=S(=O)(O)CCS
inactive: [1] | [2] | [3] | [4] | [5] | [6]

CN1CCC(CN2c3ccccc3Sc3ccccc32)C1 (stereo unspecified)
inactive: [1] | [2] | [3] | [4]

ON=C1CCCC1
inactive: [1] | [2] | [7] | [6]

CN1CCN(CCCN2c3ccccc3Sc3ccc(S(=O)(=O)N(C)C)cc32)CC1
inactive: [1] | [2] | [3] | [4] | [5] | [6]

O=C(NC(Cc1cc(=O)[nH]c2ccccc12)C(=O)O)c1ccc(Cl)cc1 (stereo unspecified)
inactive: [1] | [2] | [7] | [6]

CCCCCOC(=O)Nc1nc(=O)n([C@@H]2O[C@H](C)[C@@H](O)[C@H]2O)cc1F
inactive: [1] | [2] | [3] | [4] | [5] | [6]

O=S(=O)(Cl)c1c(Cl)cccc1Cl
inactive: [1] | [2] | [3] | [4] | [5] | [6]

CCCC(C)C(=O)O (stereo unspecified)
inactive: [1] | [2] | [3] | [4] | [5]

Nc1ncnc(Nc2ccccc2)n1
inactive: [1] | [2] | [7] | [6]

CC(C)(CO)[C@@H](O)C(=O)NCCC(=O)NCCSSCCNC(=O)CCNC(=O)[C@H](O)C(C)(C)CO
inactive: [1] | [2] | [7] | [6]

CC1c2ccccc2CN1NC(=O)c1ccc(Cl)c(S(N)(=O)=O)c1 (stereo unspecified)
inactive: [1] | [2] | [3] | [4] | [5] | [6]
